PubChem BioAssay AID1159580 (chemical genetic matrix, 2015)
In all, about 5,500 compounds went through this assay and about 2,000 (36%) were called active. Not shown: some 18% with an inconclusive outcome. Rule as the data show it: active = normalized growth mostly below about 0.91 (no sharp cut-off); inconclusive = no clear call, values can overlap the other calls; inactive = mostly above about 0.92. This is one part of the list.

Test: chemical genetic growth profiling, strain panel (AID 1159580);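 also: tested at 20 µM; growth read once vehicle control cultures reached saturation at 30 °C; 1 = growth at the plate median or of vehicle wells; lower values mean less growth of the strain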
Conditions: S. cerevisiae deletion strains, growth OD
[1] = locus YAL021C, strain ccr4, hits give low values
[2] = locus YAL026C, strain drs2, hits give low values
[3] = locus YAL030W, strain snc1, hits give low values
[4] = locus YBL061C, strain skt5, hits give low values
[5] = locus YBR009C, strain hhf1, hits give low values
[6] = locus YBR023C, strain chs3, hits give low values
[7] = locus YBR171W, strain sec66, hits give low values
[8] = locus YBR231C, strain swc5, hits give low values
[9] = locus YBR279W, strain paf1, hits give low values
[10] = locus YCL011C, strain gbp2, hits give low values
[11] = locus YCL016C, strain dcc1, hits give low values
[12] = locus YCL069W, strain vba3, hits give low values
[13] = locus YCR088W, strain abp1, hits give low values
[14] = locus YDL005C, strain med2, hits give low values
[15] = locus YDL040C, strain nat1, hits give low values
[16] = locus YDR001C, strain nth1, hits give low values
[17] = locus YDR069C, strain doa4, hits give low values
[18] = locus YDR137W, strain rgp1, hits give low values
[19] = locus YDR159W, strain sac3, hits give low values
[20] = locus YDR297W, strain sur2, hits give low values
[21] = locus YDR334W, strain swr1, hits give low values
[22] = locus YDR335W, strain msn5, hits give low values
[23] = locus YDR392W, strain spt3, hits give low values
[24] = locus YEL003W, strain gim4, hits give low values
[25] = locus YEL037C, strain rad23, hits give low values
[26] = locus YEL061C, strain CIN8 (second series), hits give low values
[27] = locus YER015W, strain faa2, hits give low values
[28] = locus YER016W, strain bim1, hits give low values
[29] = locus YER111C, strain swi4, hits give low values
[30] = locus YER155C, strain BEM2 (second series), hits give low values
[31] = locus YFR010W, strain ubp6, hits give low values
[32] = locus YGL167C, strain pmr1, hits give low values
[33] = locus YGL173C, strain kem1, hits give low values
[34] = locus YGL227W, strain vid30, hits give low values
[35] = locus YGL240W, strain doc1, hits give low values
[36] = locus YGL253W, strain hxk2, hits give low values
[37] = locus YHR013C, strain ard1, hits give low values
[38] = locus YHR027C, strain rpn1, hits give low values
[39] = locus YHR030C, strain SLT2, hits give low values
[40] = locus YHR079C, strain IRE1, hits give low values
[41] = locus YHR142W, strain chs7, hits give low values
[42] = locus YJL092W, strain hpr5, hits give low values
[43] = locus YJL095W, strain BCK1 (second series), hits give low values
[44] = locus YJL095W, strain BCK1, hits give low values
[45] = locus YJL115W, strain asf1, hits give low values
[46] = locus YJL129C, strain trk1, hits give low values
[47] = locus YJL154C, strain vps35, hits give low values
[48] = locus YJL164C, strain tpk1, hits give low values
[49] = locus YJL166W, strain qcr8, hits give low values
[50] = locus YJL187C, strain SWE1, hits give low values
[51] = locus YJR066W, strain TOR1, hits give low values
[52] = locus YKL160W, strain elf1, hits give low values
[53] = locus YKR026C, strain gcn3, hits give low values
[54] = locus YKR091W, strain srl3, hits give low values
[55] = locus YLL001W, strain dnm1, hits give low values
[56] = locus YLL026W, hits give low values
[57] = locus YLL041C, strain sdh2, hits give low values
[58] = locus YLR027C, strain aat2, hits give low values
[59] = locus YLR113W, strain HOG1, hits give low values
[60] = locus YLR221C, strain rsa3, hits give low values
[61] = locus YLR258W, strain gsy2, hits give low values
[62] = locus YLR262C, strain YPT6 (second series), hits give low values
[63] = locus YLR320W, strain mms22, hits give low values
[64] = locus YLR342W, strain FKS1, hits give low values
[65] = locus YLR357W, strain rsc2, hits give low values
[66] = locus YLR370C, strain arc18, hits give low values
[67] = locus YLR384C, strain iki3, hits give low values
[68] = locus YML120C, strain ndi1, hits give low values
[69] = locus YMR058W, strain fet3, hits give low values
[70] = locus YMR125W, strain sto1, hits give low values
[71] = locus YMR129W, hits give low values
[72] = locus YMR205C, strain PFK2, hits give low values
[73] = locus YMR231W, strain pep5, hits give low values
[74] = locus YNL071W, strain lat1, hits give low values
[75] = locus YNL183C, strain NPR1, hits give low values
[76] = locus YNL209W, strain ssb2, hits give low values
[77] = locus YNL248C, strain rpa49, hits give low values
[78] = locus YNL322C, strain KRE1 (second series), hits give low values
[79] = locus YNR049C, strain mso1, hits give low values
[80] = locus YOR001W, strain rrp6, hits give low values
[81] = locus YOR070C, strain gyp1, hits give low values
[82] = locus YOR080W, strain dia2, hits give low values
[83] = locus YOR083W, strain WHI5, hits give low values
[84] = locus YOR106W, strain vam3, hits give low values
[85] = locus YOR231W, strain MKK1, hits give low values
[86] = locus YOR265W, strain rbl2, hits give low values
[87] = locus YOR270C, strain vph1, hits give low values
[88] = locus YOR290C, strain snf2, hits give low values
[89] = locus YPL051W, strain arl3, hits give low values
[90] = locus YPL078C, strain atp4, hits give low values
[91] = locus YPL106C, strain sse1, hits give low values
[92] = locus YPL240C, strain hsp82, hits give low values
[93] = locus YPL256C, strain CLN2, hits give low values

Measured: normalized growth

C=C1C(=O)[C@]23[C@H](O)[C@H]1CC[C@H]2[C@@]12CO[C@]3(O)[C@H](O)[C@@H]1C(C)(C)CC[C@@H]2O
inactive: [1] 1.02 | [2] 0.99 | [3] 1 | [4] 0.987 | [5] 0.948 | [6] 0.991 | [7] 0.999 | [8] 1.01 | [9] 1 | [10] 0.983 | [11] 0.972 | locus YCL061C, strain MRC1, hits give low values 1 | [12] 0.995 | [13] 1 | [14] 1.01 | [15] 0.993 | [16] 1 | [17] 1.04 | [18] 0.99 | [19] 1 | locus YDR195W, strain ref2 1.03 | [20] 1 | [21] 0.994 | [22] 1 | [23] 0.883 | [24] 0.992 | [25] 1 | [26] 1 | [27] 0.982 | [28] 1.01 | [29] 0.999 | [30] 0.984 | [31] 0.995 | [32] 0.995 | [33] 1 | [34] 1 | [35] 1.02 | [36] 1.02 | [37] 1.03 | [38] 0.986 | [39] 1.01 | [40] 0.992 | [41] 1.01 | [42] 1.02 | [43] 0.99 | [44] 0.974 | [45] 0.988 | [46] 1.03 | [47] 1.01 | [48] 0.972 | [49] 1.02 | [50] 1.02 | [51] 0.962 | [52] 1.04 | [53] 0.994 | [54] 0.995 | [55] 1 | [56] 0.992 | [57] 0.991 | [58] 1 | [59] 0.94 | [60] 0.975 | [61] 0.994 | [62] 1.01 | [63] 1.01 | [64] 1.01 | [65] 0.999 | [66] 0.973 | [67] 0.993 | [68] 0.982 | [69] 1 | [70] 1.02 | [71] 0.997 | [72] 1.02 | [73] 0.994 | [74] 1.01 | [75] 0.95 | [76] 0.993 | [77] 1.06 | [78] 0.994 | [79] 0.99 | [80] 0.964 | [81] 0.992 | [82] 0.998 | [83] 1.02 | [84] 1.02 | [85] 1.02 | [86] 0.984 | [87] 1.04 | [88] 0.996 | [89] 1.04 | [90] 1.04 | [91] 0.981 | [92] 0.975 | [93] 0.984

C=CCS(=O)C[C@H](N)C(=O)O (some centres undefined)
inactive: [1] 1 | [2] 1 | [3] 0.982 | [4] 1 | [5] 1 | [6] 1 | [7] 0.982 | [8] 0.981 | [9] 0.999 | [10] 0.992 | [11] 1.02 | [12] 0.984 | [13] 0.986 | [14] 1 | [15] 1.01 | [16] 1 | [17] 0.985 | [18] 0.97 | [19] 0.996 | locus YDR195W, strain ref2 0.986 | [20] 1 | [21] 1.01 | [22] 0.991 | [23] 0.979 | [24] 1 | [25] 1.01 | [26] 1.01 | [27] 1 | [28] 0.982 | [29] 1.01 | [30] 0.961 | [31] 0.998 | [32] 0.997 | [33] 0.999 | [34] 0.969 | [35] 0.994 | [36] 1 | [37] 0.981 | [38] 0.994 | [39] 1.02 | [40] 1.01 | [41] 1.02 | [42] 0.999 | [43] 0.998 | [44] 1.03 | [45] 0.992 | [46] 0.997 | [47] 0.995 | [48] 0.997 | [49] 0.991 | [50] 0.998 | [51] 0.952 | [52] 1 | [53] 0.984 | [54] 0.986 | [55] 1.01 | [56] 0.994 | [57] 0.995 | [58] 1 | [59] 1.02 | [60] 1 | [61] 0.987 | [62] 0.987 | [63] 1 | [64] 0.996 | [65] 0.961 | [66] 0.995 | [67] 0.994 | [68] 0.992 | [69] 0.998 | [70] 0.991 | [71] 0.976 | [72] 1.01 | [73] 0.998 | [74] 0.988 | [75] 0.971 | [76] 0.985 | [77] 1 | [78] 0.98 | [79] 0.997 | [80] 1.01 | [81] 1 | [82] 1.01 | [83] 0.962 | [84] 1 | [85] 1.01 | [86] 1.01 | [87] 1.02 | [88] 1 | [89] 0.983 | [90] 1.02 | [91] 0.929 | [92] 0.983 | [93] 1.02
